Source: the supplement of paper PMC12819154, “High-throughput peptide-centric local stability assay extends protein–ligand identification to membrane proteins, tissues and bacteria” (Nature Structural & Molecular Biology, 2025)

Compound: Cc1nc(Nc2ncc(C(=O)Nc3c(C)cccc3Cl)s2)cc(N2CCN(CCO)CC2)n1 [dasatinib]
Assay: log2 fold change of tryptic peptide abundance, ligand vs vehicle (limited proteolysis) (log2 ratio); higher = more trypsin-susceptible (destabilized)
Conditions: ligand concentration: 5 uM; sample: K562 cleared lysate

Chain of UniProt Q9Y2K2 (Q9Y2K2 whole entry, looked up): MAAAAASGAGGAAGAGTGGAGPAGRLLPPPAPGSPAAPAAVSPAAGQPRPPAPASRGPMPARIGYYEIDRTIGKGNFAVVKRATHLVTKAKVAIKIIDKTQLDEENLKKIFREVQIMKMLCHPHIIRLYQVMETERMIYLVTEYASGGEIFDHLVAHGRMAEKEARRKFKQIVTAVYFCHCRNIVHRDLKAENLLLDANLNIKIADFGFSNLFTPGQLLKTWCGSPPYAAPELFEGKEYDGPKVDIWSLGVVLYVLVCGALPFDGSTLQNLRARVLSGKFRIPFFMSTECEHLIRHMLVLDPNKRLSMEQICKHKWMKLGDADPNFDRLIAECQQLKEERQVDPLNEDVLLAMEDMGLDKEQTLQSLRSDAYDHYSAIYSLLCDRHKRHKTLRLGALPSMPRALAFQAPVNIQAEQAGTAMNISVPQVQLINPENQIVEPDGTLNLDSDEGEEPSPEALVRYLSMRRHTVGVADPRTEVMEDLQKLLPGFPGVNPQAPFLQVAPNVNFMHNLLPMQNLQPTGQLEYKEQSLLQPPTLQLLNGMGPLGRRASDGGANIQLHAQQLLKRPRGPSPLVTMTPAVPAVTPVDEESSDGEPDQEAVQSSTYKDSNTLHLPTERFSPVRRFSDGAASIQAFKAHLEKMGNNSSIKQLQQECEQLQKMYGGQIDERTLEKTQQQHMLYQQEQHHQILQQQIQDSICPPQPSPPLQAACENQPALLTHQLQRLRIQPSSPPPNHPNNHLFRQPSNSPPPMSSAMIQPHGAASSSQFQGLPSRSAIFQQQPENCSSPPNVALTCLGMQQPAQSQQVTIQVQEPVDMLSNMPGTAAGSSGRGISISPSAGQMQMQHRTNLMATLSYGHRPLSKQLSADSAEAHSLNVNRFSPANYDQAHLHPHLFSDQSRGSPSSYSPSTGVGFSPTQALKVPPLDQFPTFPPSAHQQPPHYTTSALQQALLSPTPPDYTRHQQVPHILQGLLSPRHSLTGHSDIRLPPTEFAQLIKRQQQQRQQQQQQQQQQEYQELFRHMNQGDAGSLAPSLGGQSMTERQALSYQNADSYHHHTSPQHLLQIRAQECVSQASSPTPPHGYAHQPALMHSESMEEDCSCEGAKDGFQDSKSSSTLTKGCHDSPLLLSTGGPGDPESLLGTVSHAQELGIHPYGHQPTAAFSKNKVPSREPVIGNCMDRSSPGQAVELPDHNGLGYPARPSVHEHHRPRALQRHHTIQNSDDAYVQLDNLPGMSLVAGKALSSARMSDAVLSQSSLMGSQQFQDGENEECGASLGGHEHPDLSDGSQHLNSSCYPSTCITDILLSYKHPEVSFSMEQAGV
Chain of UniProt Q06203 (Q06203 whole entry): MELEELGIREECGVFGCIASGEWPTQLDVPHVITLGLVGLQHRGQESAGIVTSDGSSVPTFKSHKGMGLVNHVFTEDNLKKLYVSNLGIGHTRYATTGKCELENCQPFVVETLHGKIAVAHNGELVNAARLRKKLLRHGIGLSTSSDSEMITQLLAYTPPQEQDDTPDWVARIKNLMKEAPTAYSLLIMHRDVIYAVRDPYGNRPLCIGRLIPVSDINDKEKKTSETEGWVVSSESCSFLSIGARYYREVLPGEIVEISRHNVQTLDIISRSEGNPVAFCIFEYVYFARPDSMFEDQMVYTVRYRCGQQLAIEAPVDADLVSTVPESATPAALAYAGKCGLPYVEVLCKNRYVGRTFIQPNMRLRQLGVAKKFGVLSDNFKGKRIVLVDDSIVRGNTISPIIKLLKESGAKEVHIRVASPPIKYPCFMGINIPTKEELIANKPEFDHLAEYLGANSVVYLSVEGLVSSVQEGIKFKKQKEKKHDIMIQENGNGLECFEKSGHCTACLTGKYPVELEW
Chain of UniProt Q8NI60 (Q8NI60 whole entry, looked up): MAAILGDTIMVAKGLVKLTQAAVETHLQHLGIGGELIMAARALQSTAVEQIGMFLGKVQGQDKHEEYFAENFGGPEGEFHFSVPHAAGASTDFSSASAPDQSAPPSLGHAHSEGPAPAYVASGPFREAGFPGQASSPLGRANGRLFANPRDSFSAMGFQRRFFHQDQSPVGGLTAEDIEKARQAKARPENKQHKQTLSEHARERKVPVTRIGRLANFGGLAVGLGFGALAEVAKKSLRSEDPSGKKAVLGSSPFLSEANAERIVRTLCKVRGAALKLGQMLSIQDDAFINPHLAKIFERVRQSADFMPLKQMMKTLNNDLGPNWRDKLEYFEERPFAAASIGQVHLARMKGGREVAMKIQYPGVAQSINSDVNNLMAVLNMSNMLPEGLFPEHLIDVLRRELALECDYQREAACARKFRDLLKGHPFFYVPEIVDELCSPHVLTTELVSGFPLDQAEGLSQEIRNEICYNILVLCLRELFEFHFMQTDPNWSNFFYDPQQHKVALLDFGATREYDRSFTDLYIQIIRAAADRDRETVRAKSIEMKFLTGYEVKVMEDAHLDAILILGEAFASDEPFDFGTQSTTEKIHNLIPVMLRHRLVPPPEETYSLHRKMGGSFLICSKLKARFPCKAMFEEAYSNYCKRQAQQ
Chain of UniProt Q9UL54 (Q9UL54 whole entry): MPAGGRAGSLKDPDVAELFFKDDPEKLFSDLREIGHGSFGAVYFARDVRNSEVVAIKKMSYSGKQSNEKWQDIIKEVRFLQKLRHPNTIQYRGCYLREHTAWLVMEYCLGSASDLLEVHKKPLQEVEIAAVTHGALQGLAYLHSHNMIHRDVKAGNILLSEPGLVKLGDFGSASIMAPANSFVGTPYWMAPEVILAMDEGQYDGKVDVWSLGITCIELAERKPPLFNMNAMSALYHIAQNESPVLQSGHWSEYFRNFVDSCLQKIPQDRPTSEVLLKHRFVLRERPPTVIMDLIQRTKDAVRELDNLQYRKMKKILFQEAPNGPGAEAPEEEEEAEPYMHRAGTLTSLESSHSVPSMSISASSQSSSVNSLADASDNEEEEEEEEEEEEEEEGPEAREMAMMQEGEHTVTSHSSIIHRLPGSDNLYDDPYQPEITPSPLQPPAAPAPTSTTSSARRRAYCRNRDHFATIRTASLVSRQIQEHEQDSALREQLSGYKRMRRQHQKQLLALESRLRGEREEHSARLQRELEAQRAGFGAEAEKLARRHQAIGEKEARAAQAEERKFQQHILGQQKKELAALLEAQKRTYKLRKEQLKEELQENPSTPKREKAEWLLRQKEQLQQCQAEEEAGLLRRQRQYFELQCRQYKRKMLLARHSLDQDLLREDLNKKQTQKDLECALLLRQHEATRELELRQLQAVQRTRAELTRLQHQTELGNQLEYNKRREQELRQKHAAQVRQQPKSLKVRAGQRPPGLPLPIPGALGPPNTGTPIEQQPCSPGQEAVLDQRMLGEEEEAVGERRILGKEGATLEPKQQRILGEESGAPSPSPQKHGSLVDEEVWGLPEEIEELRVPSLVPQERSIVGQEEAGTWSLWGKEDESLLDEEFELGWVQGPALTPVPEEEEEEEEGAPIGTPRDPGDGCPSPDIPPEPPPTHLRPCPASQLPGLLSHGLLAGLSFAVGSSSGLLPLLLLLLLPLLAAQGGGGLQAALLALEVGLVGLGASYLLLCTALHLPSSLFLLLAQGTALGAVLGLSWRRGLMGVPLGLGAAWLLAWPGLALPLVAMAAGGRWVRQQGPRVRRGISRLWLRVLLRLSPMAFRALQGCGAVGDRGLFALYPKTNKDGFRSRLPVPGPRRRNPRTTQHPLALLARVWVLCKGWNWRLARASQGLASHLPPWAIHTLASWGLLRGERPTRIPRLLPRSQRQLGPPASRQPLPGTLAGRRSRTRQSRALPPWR
Chain of UniProt P29597 (P29597 whole entry): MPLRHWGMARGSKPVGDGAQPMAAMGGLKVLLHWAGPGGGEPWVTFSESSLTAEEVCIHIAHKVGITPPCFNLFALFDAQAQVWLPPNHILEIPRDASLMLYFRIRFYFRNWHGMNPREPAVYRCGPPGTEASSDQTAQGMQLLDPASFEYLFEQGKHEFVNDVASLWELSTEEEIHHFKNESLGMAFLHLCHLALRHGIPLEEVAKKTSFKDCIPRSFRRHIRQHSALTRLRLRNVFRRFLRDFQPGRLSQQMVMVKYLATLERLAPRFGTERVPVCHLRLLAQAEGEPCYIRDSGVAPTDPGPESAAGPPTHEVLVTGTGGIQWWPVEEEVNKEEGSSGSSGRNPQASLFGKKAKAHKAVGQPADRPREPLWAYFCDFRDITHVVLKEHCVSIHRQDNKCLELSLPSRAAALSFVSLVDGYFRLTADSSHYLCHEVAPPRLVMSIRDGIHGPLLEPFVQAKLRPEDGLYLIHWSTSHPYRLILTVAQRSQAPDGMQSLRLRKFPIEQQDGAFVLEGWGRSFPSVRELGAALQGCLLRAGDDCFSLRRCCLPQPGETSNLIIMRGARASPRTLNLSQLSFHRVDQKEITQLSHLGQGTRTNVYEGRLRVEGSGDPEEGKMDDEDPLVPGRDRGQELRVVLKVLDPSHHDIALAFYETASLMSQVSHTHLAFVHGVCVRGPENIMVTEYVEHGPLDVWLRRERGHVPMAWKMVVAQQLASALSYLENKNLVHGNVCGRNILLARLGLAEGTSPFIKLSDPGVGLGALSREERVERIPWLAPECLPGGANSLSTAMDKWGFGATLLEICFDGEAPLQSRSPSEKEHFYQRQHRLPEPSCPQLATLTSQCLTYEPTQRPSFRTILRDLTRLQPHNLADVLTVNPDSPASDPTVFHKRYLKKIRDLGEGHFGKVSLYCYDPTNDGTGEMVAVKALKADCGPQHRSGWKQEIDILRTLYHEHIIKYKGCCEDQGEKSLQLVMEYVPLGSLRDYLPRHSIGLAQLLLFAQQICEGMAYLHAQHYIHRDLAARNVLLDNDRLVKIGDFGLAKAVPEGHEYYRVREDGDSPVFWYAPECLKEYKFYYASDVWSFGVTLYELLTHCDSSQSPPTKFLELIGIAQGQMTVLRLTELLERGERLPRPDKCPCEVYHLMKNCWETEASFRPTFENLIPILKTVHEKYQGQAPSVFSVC

Row | Target | log2 fold change
1 | UniProt Q13163 (peptide sequence: DVKPSNMLVNTR, peptide start residue: 283) | 1.77
2 | UniProt Q13188 (peptide sequence: AGNILLNTEGHAK, peptide start residue: 152) | -0.627
3 | UniProt Q13043 (peptide sequence: ATATQLLQHPFVR, peptide start residue: 270) | -0.627
4 | UniProt Q8NI60 (peptide sequence: VALLDFGATR, peptide start residue: 503) | -0.968
5 | UniProt Q9Y2K2 (peptide sequence: IGYYEIDR, peptide start residue: 63) | -1.83
6 | FECH (peptide sequence: LFLDRDLMTLPIQNK, peptide start residue: 92) (UniProt P22830) | -0.278
7 | TAOK2 (peptide sequence: ELDNLQYR, peptide start residue: 299) (UniProt Q9UL54) | 0.422
8 | PPAT (peptide sequence: TFIQPNMR, peptide start residue: 356) (UniProt Q06203) | -0.503
9 | TYK2 (peptide sequence: EITQLSHLGQGTR, peptide start residue: 588) (UniProt P29597) | -1.29
10 | ABL2 (peptide sequence: NCLVGENHVVK, peptide start residue: 414) (UniProt P42684) | -2.95
11 | UniProt P36507 (peptide sequence: KLEELELDEQQKK, peptide start residue: 40) | 0.445
